From paper PMC5700166 come the findings set out here.

One test deals with T1, GST-Co-NF-kB (Capsaspora owczarzaki, UniProt F1ARL5 200-546).
T1 sequence: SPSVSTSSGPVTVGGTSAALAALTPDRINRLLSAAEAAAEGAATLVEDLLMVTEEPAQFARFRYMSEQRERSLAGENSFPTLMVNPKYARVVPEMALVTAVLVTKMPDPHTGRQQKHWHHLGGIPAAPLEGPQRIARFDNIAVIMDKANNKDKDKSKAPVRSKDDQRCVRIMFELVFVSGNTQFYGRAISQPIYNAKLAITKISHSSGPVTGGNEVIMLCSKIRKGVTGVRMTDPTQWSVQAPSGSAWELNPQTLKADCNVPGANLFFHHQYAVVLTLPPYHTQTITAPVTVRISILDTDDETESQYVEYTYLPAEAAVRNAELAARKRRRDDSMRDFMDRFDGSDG
Put plainly: protein-binding microarray (PBM); PBM: ~300 nM protein, 6 mM HEPES pH 7.8, 80 mM KCl, 0.5 mM EDTA, 0.5 mM EGTA, 6% glycerol, 35 ng/ul poly-dIdC, 1% milk, 1 h, room temperature; Ap Aiptasia and Nv Nematostella (sea anemones) / Co Capsaspora / Aq Amphimedon (sponge) / Dm Drosophila / Hu human; RHD is the Rel homology domain; high values mean tight binding. To be noted: dsDNA, one strand shown.

Another test has as its target T2, GST-Dm-Relish (Drosophila melanogaster, UniProt Q94527 99-473).
T2 sequence: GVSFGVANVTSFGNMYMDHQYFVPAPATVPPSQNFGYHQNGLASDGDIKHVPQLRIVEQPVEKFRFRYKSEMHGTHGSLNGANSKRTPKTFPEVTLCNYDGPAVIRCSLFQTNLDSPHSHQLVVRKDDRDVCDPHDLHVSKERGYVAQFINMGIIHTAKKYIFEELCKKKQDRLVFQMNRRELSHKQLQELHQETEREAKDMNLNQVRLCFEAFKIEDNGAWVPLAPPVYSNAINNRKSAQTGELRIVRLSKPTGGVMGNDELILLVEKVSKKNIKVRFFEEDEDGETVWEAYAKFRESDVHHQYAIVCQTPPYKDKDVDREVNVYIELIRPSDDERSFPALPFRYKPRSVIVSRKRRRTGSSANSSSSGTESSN
The description is as above. The note with it: dsDNA, one strand shown.

The sequence “CCGATTAACATCACCCGCTTTATTGATGTTAATCGGGTCTTGATTCGCTTGACGCTGCTG” yielded a binding signal with GST-Co-NF-kB of 1.23 z-score.
Sequence “CCGATTAACATCAGTATTTTCCATGATGTTAATCGGGTCTTGATTCGCTTGACGCTGCTG” came in with a binding signal with GST-Dm-Relish of 1.33 z-score.
Regarding “CCGATTAACATCAATTTTTGCCCTGATGTTAATCGGGTCTTGATTCGCTTGACGCTGCTG”, the binding signal with GST-Co-NF-kB amounted to 1.72 z-score.
For the sequence “CCGATTAACATCAGAATTTCCTATGATGTTAATCGGGTCTTGATTCGCTTGACGCTGCTG”, the binding signal with GST-Dm-Relish stood at 1.23 z-score.
Turning to “CCGATTAACATCACAATAACGGGTGATGTTAATCGGGTCTTGATTCGCTTGACGCTGCTG”, the binding signal with GST-Co-NF-kB was 1.26 z-score; with GST-Dm-Relish, 1.63 z-score.
In the test with GST-Co-NF-kB, “CCGATTAACATCAATGTCGGTGGTGATGTTAATCGGGTCTTGATTCGCTTGACGCTGCTG” displayed a binding signal of 1.2 z-score.
Consider “CCGATTAACATCACCAAGTATAGTGATGTTAATCGGGTCTTGATTCGCTTGACGCTGCTG”, for which, in the test with GST-Co-NF-kB, the binding signal is 1.42 z-score.
Still for that read-out and setting: with “CCGATTAACATCACCCTACAAGTTGATGTTAATCGGGTCTTGATTCGCTTGACGCTGCTG” the figure was 3.08 z-score.
For “CCGATTAACATCACCTCTCGCGCTGATGTTAATCGGGTCTTGATTCGCTTGACGCTGCTG”, the binding signal with GST-Dm-Relish was 1.25 z-score.
Still for that read-out and setting: for “CCGATTAACATCAGTAAAATCCATGATGTTAATCGGGTCTTGATTCGCTTGACGCTGCTG” the value was 1.44 z-score.
On to “CCGATTAACATCACCCACGACGATGATGTTAATCGGGTCTTGATTCGCTTGACGCTGCTG”, for which the binding signal came to 1.01 z-score in the test with GST-Co-NF-kB and 1.04 z-score with GST-Dm-Relish.
In turn, “CCGATTAACATCAAGGGTGGAAATGATGTTAATCGGGTCTTGATTCGCTTGACGCTGCTG” came in with a binding signal with GST-Co-NF-kB of 1.66 z-score.
For the sequence “CCGATTAACATCAAAATTCCAATTGATGTTAATCGGGTCTTGATTCGCTTGACGCTGCTG”, in the test with GST-Dm-Relish, the binding signal was 1.02 z-score.
Consider “CCGATTAACATCAGTGAATTCCATGATGTTAATCGGGTCTTGATTCGCTTGACGCTGCTG”, for which the binding signal with GST-Dm-Relish is 2.81 z-score.
On to “CCGATTAACATCACAGGAAATCCTGATGTTAATCGGGTCTTGATTCGCTTGACGCTGCTG”, for which the binding signal with GST-Dm-Relish is 1.25 z-score.
In the test with GST-Dm-Relish, “CCGATTAACATCAAATATTTTCCTGATGTTAATCGGGTCTTGATTCGCTTGACGCTGCTG” displayed a binding signal of 1.09 z-score.
Same read-out and setting: for “CCGATTAACATCAGGAAAAAACATGATGTTAATCGGGTCTTGATTCGCTTGACGCTGCTG” the value was 2.35 z-score; for “CCGATTAACATCAGGCGGTAAGGTGATGTTAATCGGGTCTTGATTCGCTTGACGCTGCTG”, 1.01 z-score; for “CCGATTAACATCACTTAGTACGGTGATGTTAATCGGGTCTTGATTCGCTTGACGCTGCTG”, 1.1 z-score.
In the test with GST-Dm-Relish, “CCGATTAACATCAATAAATGTACTGATGTTAATCGGGTCTTGATTCGCTTGACGCTGCTG” registered a binding signal of 1.14 z-score.
The same measure, in the same setting: with “CCGATTAACATCAAGTAGTTTCCTGATGTTAATCGGGTCTTGATTCGCTTGACGCTGCTG” the figure was 2.37 z-score.
In turn, “CCGATTAACATCAGGATTTTACATGATGTTAATCGGGTCTTGATTCGCTTGACGCTGCTG” returned a binding signal in the test with GST-Dm-Relish of 3.35 z-score.
In the test with GST-Dm-Relish, “CCGATTAACATCACGTGATTTCCTGATGTTAATCGGGTCTTGATTCGCTTGACGCTGCTG” returned a binding signal of 4.11 z-score.
The sequence “CCGATTAACATCAAGTATTTTCCTGATGTTAATCGGGTCTTGATTCGCTTGACGCTGCTG” registered a binding signal with GST-Dm-Relish of 1.84 z-score.
Sequence “CCGATTAACATCACGTTTTTTCCTGATGTTAATCGGGTCTTGATTCGCTTGACGCTGCTG” showed a binding signal with GST-Dm-Relish of 1.57 z-score.
With “CCGATTAACATCACGTGAATTCCTGATGTTAATCGGGTCTTGATTCGCTTGACGCTGCTG”, the binding signal with GST-Dm-Relish is 2.84 z-score.
“CCGATTAACATCAGGAAAATACATGATGTTAATCGGGTCTTGATTCGCTTGACGCTGCTG” had a binding signal with GST-Dm-Relish of 4.66 z-score.
On to “CCGATTAACATCACAAAATTCCATGATGTTAATCGGGTCTTGATTCGCTTGACGCTGCTG”, for which the binding signal with GST-Dm-Relish turned out to be 1.67 z-score.
In the case of “CCGATTAACATCATGGTACTTGTTGATGTTAATCGGGTCTTGATTCGCTTGACGCTGCTG”, the binding signal in the test with GST-Dm-Relish was 1.26 z-score.
The same measure, in the same setting: with “CCGATTAACATCACGTAGTTTCCTGATGTTAATCGGGTCTTGATTCGCTTGACGCTGCTG” the figure was 1.46 z-score; with “CCGATTAACATCAGTACATTCCATGATGTTAATCGGGTCTTGATTCGCTTGACGCTGCTG”, 2.01 z-score; with “CCGATTAACATCAGGAAATCACATGATGTTAATCGGGTCTTGATTCGCTTGACGCTGCTG”, 7.1 z-score.
Take “CCGATTAACATCAAAAATTCCATTGATGTTAATCGGGTCTTGATTCGCTTGACGCTGCTG”: the binding signal with GST-Dm-Relish worked out at 1.66 z-score.
On the same count and under the same terms, for “CCGATTAACATCACAGAAAATCCTGATGTTAATCGGGTCTTGATTCGCTTGACGCTGCTG” the value was 1.19 z-score.
With “CCGATTAACATCAGGAATATACATGATGTTAATCGGGTCTTGATTCGCTTGACGCTGCTG”, the binding signal with GST-Dm-Relish came out at 2.59 z-score.
In turn, “CCGATTAACATCAAATAAATTCCTGATGTTAATCGGGTCTTGATTCGCTTGACGCTGCTG” returned a binding signal with GST-Dm-Relish of 1.27 z-score.
“CCGATTAACATCACGTTATTTCCTGATGTTAATCGGGTCTTGATTCGCTTGACGCTGCTG” showed a binding signal in the test with GST-Dm-Relish of 1.09 z-score.
“CCGATTAACATCAGGAAATTCACTGATGTTAATCGGGTCTTGATTCGCTTGACGCTGCTG” showed a binding signal with GST-Dm-Relish of 1.48 z-score.
“CCGATTAACATCACAACGGAATGTGATGTTAATCGGGTCTTGATTCGCTTGACGCTGCTG” registered a binding signal with GST-Dm-Relish of 1.37 z-score.
In the test with GST-Dm-Relish, “CCGATTAACATCAGTAGTTTCCATGATGTTAATCGGGTCTTGATTCGCTTGACGCTGCTG” yielded a binding signal of 1.79 z-score.
On the same count and under the same terms, for “CCGATTAACATCAGCATCCACGGTGATGTTAATCGGGTCTTGATTCGCTTGACGCTGCTG” the value was 1.01 z-score.
As for “CCGATTAACATCACGTTCTTTCCTGATGTTAATCGGGTCTTGATTCGCTTGACGCTGCTG”, the binding signal with GST-Dm-Relish stood at 2.3 z-score.
Still for that read-out and setting: with “CCGATTAACATCACCATTATAGGTGATGTTAATCGGGTCTTGATTCGCTTGACGCTGCTG” the figure was 1.48 z-score; with “CCGATTAACATCAAAAAACCGTTTGATGTTAATCGGGTCTTGATTCGCTTGACGCTGCTG”, 1.2 z-score.
As to “CCGATTAACATCAGTGTGCTTCTTGATGTTAATCGGGTCTTGATTCGCTTGACGCTGCTG”, the binding signal with GST-Dm-Relish is 1.67 z-score.
For “CCGATTAACATCAGGCCTTTCCATGATGTTAATCGGGTCTTGATTCGCTTGACGCTGCTG”, in the test with GST-Dm-Relish, the binding signal is 1.71 z-score.
“CCGATTAACATCACGTATTTTCCTGATGTTAATCGGGTCTTGATTCGCTTGACGCTGCTG” displayed a binding signal in the test with GST-Dm-Relish of 1.2 z-score.
The same measure, in the same setting: with “CCGATTAACATCAAGTTTTTTCCTGATGTTAATCGGGTCTTGATTCGCTTGACGCTGCTG” the figure was 1.98 z-score; with “CCGATTAACATCAAGGAAAATACTGATGTTAATCGGGTCTTGATTCGCTTGACGCTGCTG”, 1.2 z-score; with “CCGATTAACATCACGTAAAATCCTGATGTTAATCGGGTCTTGATTCGCTTGACGCTGCTG”, 1.05 z-score.
In the test with GST-Dm-Relish, “CCGATTAACATCAAATAATTTCCTGATGTTAATCGGGTCTTGATTCGCTTGACGCTGCTG” registered a binding signal of 1.21 z-score.
The sequence “CCGATTAACATCAAAATTCCAGGTGATGTTAATCGGGTCTTGATTCGCTTGACGCTGCTG” registered a binding signal with GST-Dm-Relish of 1.13 z-score.
On to “CCGATTAACATCACCGCAGCATGTGATGTTAATCGGGTCTTGATTCGCTTGACGCTGCTG”, for which the binding signal in the test with GST-Dm-Relish is 1.18 z-score.
